Measured values taken from PubChem BioAssay (NCI).
This is part of a sample that, as a whole, favours compounds with a hit. Of some 79,000 tested, about 15% had one in any assay. Values without a mark were called inactive. The source made the active and inactive calls. No stated cut-off is given here; in the data, active means growth inhibition above about 70%; inactive means the rest.

Tests used:
[1] = NCI Yeast Anticancer Drug Screen. Data for the wt2 strain (AID 169);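 further: 0% = growth of vehicle-treated yeast cultures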; settings: S. cerevisiae wt2 strain growth inhibition, hits give high values
Procedure, shortened: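 Yeast cells were exposed to test compounds, and growth inhibition was measured relative to vehicle-treated controls.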

[2] = NCI Yeast Anticancer Drug Screen. Data for the mlh1 strain (AID 171);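 further: 0% = growth of vehicle-treated control cultures of the same strain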; settings: S. cerevisiae mlh1 strain growth inhibition, hits give high values
Procedure, shortened: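 Yeast carrying a defined genetic alteration in DNA damage repair or cell cycle control were exposed to test compounds. Growth inhibition was measured relative to vehicle-treated controls.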

[3] = NCI Yeast Anticancer Drug Screen. Data for the sgs1 strain (AID 173);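 further: 0% = growth of vehicle-only control cultures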; settings: S. cerevisiae sgs1 mutant, hits give high values
Procedure, shortened: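 Yeast mutant strains carrying defined defects in DNA damage repair or cell cycle control were exposed to test compounds. Growth inhibition was scored against vehicle-treated controls.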

[4] = NCI Yeast Anticancer Drug Screen. Data for the mlh1 rad18 strain (AID 175); settings: S. cerevisiae mlh1 rad18 strain growth inhibition, hits give high values
Procedure, shortened: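 Growth inhibition of the yeast strain was measured after compound exposure and expressed relative to vehicle-treated controls. The strain carries defined defects in DNA damage repair.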

[5] = NCI Yeast Anticancer Drug Screen. Data for the rad18 strain (AID 177); settings: S. cerevisiae rad18 mutant growth inhibition, hits give high values
Procedure, shortened: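 Yeast carrying a defined DNA damage repair alteration were exposed to compounds. Growth inhibition was expressed relative to vehicle-treated controls.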

[6] = NCI Yeast Anticancer Drug Screen. Data for the rad52 strain (AID 147);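 further: 0% = growth of vehicle-treated control cultures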; settings: S. cerevisiae rad52 mutant growth inhibition, hits give high values
Procedure, shortened: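 Yeast strain carrying a DNA damage repair alteration was exposed to test compounds. Growth inhibition was measured relative to vehicle-treated controls.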

[7] = NCI Yeast Anticancer Drug Screen. Data for the wt1 strain (AID 149);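 further: 0% = growth of vehicle-treated wt1 cultures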; settings: S. cerevisiae wt1 strain (SPY 50644) growth inhibition, hits give high values
Procedure, shortened: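 wt1 strain grown with compound or vehicle; inhibition taken from the growth difference.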

[8] = NCI Yeast Anticancer Drug Screen. Data for the rad50EPP+ strain (AID 151);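 further: 0% = growth of vehicle-treated control cultures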; settings: S. cerevisiae rad50 mutant strain, hits give high values
Procedure, shortened: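 Yeast strain carrying rad50 alteration (rad50EPP+) exposed to compounds; growth inhibition measured relative to vehicle-treated controls.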

[9] = NCI Yeast Anticancer Drug Screen. Data for the mgt1 strain (AID 153); settings: S. cerevisiae mgt1 mutant growth inhibition, hits give high values
Procedure, shortened: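 Yeast mgt1 strain (DNA repair/cell-cycle alteration panel) exposed to compounds; growth inhibition measured relative to vehicle-treated controls.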

[10] = NCI Yeast Anticancer Drug Screen. Data for the rad50 strain (AID 155);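 further: 0% = growth of vehicle-only cultures of the same strain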; settings: S. cerevisiae rad50 strain growth inhibition, hits give high values
Procedure, shortened: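 DNA repair mutant yeast, compound exposure, growth read-out; inhibition is taken relative to vehicle.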

[11] = NCI Yeast Anticancer Drug Screen. Data for the mec2-1 strain (AID 157); settings: S. cerevisiae mec2-1 strain, hits give high values
Procedure, shortened: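 mec2-1 yeast strain, carrying an alteration in DNA damage repair or cell cycle control, was exposed to compounds; growth inhibition was measured relative to vehicle-treated controls.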

[12] = NCI Yeast Anticancer Drug Screen. Data for the rad14 strain (AID 159);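 further: 0% = growth of vehicle-treated control cultures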; settings: S. cerevisiae rad14 strain growth inhibition, hits give high values
Procedure, shortened: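 DNA repair-defective yeast, compound-exposed; % growth inhibition derived by comparison with vehicle-treated controls.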

[13] = NCI Yeast Anticancer Drug Screen. Data for the sgs1 mgt1 strain (AID 161);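 further: 0% = growth of cultures given vehicle only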; settings: S. cerevisiae sgs1 mgt1 strain, hits give high values
Procedure, shortened: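 Percent growth inhibition was derived by comparing compound-exposed mutant yeast with vehicle-exposed cultures. The strain carries alterations in DNA damage repair.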

[14] = NCI Yeast Anticancer Drug Screen. Data for the CLN2oe strain (AID 163);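 further: 0% = growth of vehicle-only control cultures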; settings: S. cerevisiae CLN2oe strain, hits give high values
Procedure, shortened: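 Yeast cells carrying a defined cell-cycle control alteration were exposed to test compounds. Growth inhibition was scored against vehicle-treated control cultures.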

[15] = NCI Yeast Anticancer Drug Screen. Data for the cln2 rad14 strain (AID 165);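 further: 0% = growth equal to vehicle treated cultures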; settings: S. cerevisiae cln2 rad14 strain, hits give high values
Procedure, shortened: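 Yeast carrying cln2 and rad14 alterations (cell cycle control and DNA damage repair) were exposed to compounds. Growth inhibition was measured against vehicle-treated controls.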

[16] = NCI Yeast Anticancer Drug Screen. Data for the bub3 strain (AID 167); settings: S. cerevisiae bub3 mutant strain, hits give high values
Procedure, shortened: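 In this screen, a yeast mutant lacking normal mitotic checkpoint function is challenged with compound. Relative growth versus vehicle gives the inhibition value.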

[17] = at 5.0 µM (retest, dose inferred, filed as 0.5)
[18] = at 50.0 µM (retest, dose inferred, filed as 5.0)

SMILES: CCCCS(=O)(=O)Nc1ccc(Nc2c3ccccc3nc3ccccc23)c(OC)c1
- growth inhibition ([1]; at 1.2 µM): -13%
- growth inhibition ([1]; at 3.7 µM): -22%
- growth inhibition ([1]; at 11.0 µM): -13%
- growth inhibition ([1]; at 33.0 µM): 41%
- growth inhibition ([1]; at 100.0 µM): 93% (active)
- growth inhibition ([2]; at 1.2 µM): -58%
- growth inhibition ([2]; at 3.7 µM): -43%
- growth inhibition ([2]; at 11.0 µM): -29%
- growth inhibition ([2]; at 33.0 µM): 73% (active)
- growth inhibition ([2]; at 100.0 µM): 97% (active)
- growth inhibition ([3]; at 1.2 µM): 1%
- growth inhibition ([3]; at 3.7 µM): 3%
- growth inhibition ([3]; at 11.0 µM): 20%
- growth inhibition ([3]; at 33.0 µM): 79% (active)
- growth inhibition ([3]; at 100.0 µM): 97% (active)
- growth inhibition [4, 17]: 78% (active)
- growth inhibition [4, 18]: 97% (active)
- growth inhibition ([4]; at 50.0 µM): 84% (active)
- growth inhibition ([5]; at 1.2 µM): -14%
- growth inhibition ([5]; at 3.7 µM): -15%
- growth inhibition ([5]; at 11.0 µM): 0%
- growth inhibition ([5]; at 33.0 µM): 78% (active)
- growth inhibition ([5]; at 100.0 µM): 96% (active)

SMILES: CC1=CC(=O)C=CC1=Nc1cc(Cl)c(O)c(Cl)c1
- growth inhibition ([6]; at 1.2 µM): -39%
- growth inhibition ([6]; at 3.7 µM): -29%
- growth inhibition ([6]; at 11.0 µM): 7%
- growth inhibition ([6]; at 33.0 µM): 66%
- growth inhibition ([6]; at 100.0 µM): 92% (active)
- growth inhibition ([7]; at 1.2 µM): -30%
- growth inhibition ([7]; at 3.7 µM): -24%
- growth inhibition ([7]; at 11.0 µM): -12%
- growth inhibition ([7]; at 33.0 µM): 52%
- growth inhibition ([7]; at 100.0 µM): 93% (active)
- growth inhibition ([8]; at 1.2 µM): -31%
- growth inhibition ([8]; at 3.7 µM): -15%
- growth inhibition ([8]; at 11.0 µM): -16%
- growth inhibition ([8]; at 33.0 µM): 27%
- growth inhibition ([8]; at 100.0 µM): 70% (active)
- growth inhibition ([9]; at 1.2 µM): -4%
- growth inhibition ([9]; at 3.7 µM): 4%
- growth inhibition ([9]; at 11.0 µM): 9%
- growth inhibition ([9]; at 33.0 µM): 40%
- growth inhibition ([9]; at 100.0 µM): 94% (active)
- growth inhibition ([10]; at 1.2 µM): -2%
- growth inhibition ([10]; at 3.7 µM): 8%
- growth inhibition [10, 17]: 55%
- growth inhibition ([10]; at 11.0 µM): 8%
- growth inhibition ([10]; at 33.0 µM): 62%
- growth inhibition [10, 18]: 53%
- growth inhibition ([10]; at 50.0 µM): 81.4% (active)
- growth inhibition ([10]; at 100.0 µM): 91% (active)
- growth inhibition ([11]; at 1.2 µM): -21%
- growth inhibition ([11]; at 3.7 µM): -16%
- growth inhibition [11, 17]: 63%
- growth inhibition ([11]; at 11.0 µM): -4%
- growth inhibition ([11]; at 33.0 µM): 55%
- growth inhibition [11, 18]: 48%
- growth inhibition ([11]; at 50.0 µM): 79.3% (active)
- growth inhibition ([11]; at 100.0 µM): 93% (active)
- growth inhibition ([12]; at 1.2 µM): -43%
- growth inhibition ([12]; at 3.7 µM): -31%
- growth inhibition ([12]; at 11.0 µM): -30%
- growth inhibition ([12]; at 33.0 µM): 38%
- growth inhibition ([12]; at 100.0 µM): 89% (active)
- growth inhibition [13, 17]: -4%
- growth inhibition [13, 18]: 93% (active)
- growth inhibition ([13]; at 50.0 µM): 83.7% (active)
- growth inhibition ([14]; at 1.2 µM): -2%
- growth inhibition ([14]; at 3.7 µM): -9%
- growth inhibition ([14]; at 11.0 µM): 22%
- growth inhibition ([14]; at 33.0 µM): 45%
- growth inhibition ([14]; at 100.0 µM): 90% (active)
- growth inhibition [15, 17]: 48%
- growth inhibition [15, 18]: 94% (active)
- growth inhibition ([15]; at 50.0 µM): 77.2% (active)
- growth inhibition ([16]; at 1.2 µM): 7%
- growth inhibition ([16]; at 3.7 µM): 11%
- growth inhibition [16, 17]: 45%
- growth inhibition ([16]; at 11.0 µM): 8%
- growth inhibition ([16]; at 33.0 µM): 49%
- growth inhibition [16, 18]: 91% (active)
- growth inhibition ([16]; at 50.0 µM): 83% (active)
- growth inhibition ([16]; at 100.0 µM): 92% (active)
- growth inhibition ([1]; at 1.2 µM): -31%
- growth inhibition ([1]; at 3.7 µM): -20%
- growth inhibition ([1]; at 11.0 µM): -14%
- growth inhibition ([1]; at 33.0 µM): 30%
- growth inhibition ([1]; at 100.0 µM): 94% (active)
- growth inhibition ([2]; at 1.2 µM): -51%
- growth inhibition ([2]; at 3.7 µM): -24%
- growth inhibition ([2]; at 11.0 µM): -21%
- growth inhibition ([2]; at 33.0 µM): 10%
- growth inhibition ([2]; at 100.0 µM): 91% (active)
- growth inhibition ([3]; at 1.2 µM): -50%
- growth inhibition ([3]; at 3.7 µM): -42%
- growth inhibition ([3]; at 11.0 µM): -17%
- growth inhibition ([3]; at 33.0 µM): 43%
- growth inhibition ([3]; at 100.0 µM): 89% (active)
- growth inhibition [4, 17]: 40%
- growth inhibition [4, 18]: 48%
- growth inhibition ([4]; at 50.0 µM): 82% (active)
- growth inhibition ([5]; at 1.2 µM): -11%
- growth inhibition ([5]; at 3.7 µM): -10%
- growth inhibition ([5]; at 11.0 µM): -9%
- growth inhibition ([5]; at 33.0 µM): 60%
- growth inhibition ([5]; at 100.0 µM): 91% (active)
